# Laboratory results published in PubChem BioAssay AID1159580 (chemical genetic matrix, 2015).
# About 2,000 (36%) of roughly 5,500 compounds were called active. Another 18% or so got no clear call; they are omitted. This is one part of the list. A number with no mark means an inactive call. No stated cut-off is given here; in the data, active means normalized growth mostly below about 0.91 (no sharp cut-off); inconclusive means no clear call, values can overlap the other calls; inactive means mostly above about 0.92.
# Assay: chemical genetic growth profiling, strain panel (AID 1159580);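 further: tested at 20 µM; growth read once vehicle control cultures reached saturation at 30 °C; 1 = growth at the plate median or of vehicle wells; lower values mean less growth of the strain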
# Settings: S. cerevisiae deletion strains, growth OD
# [1] = locus YAL013W, strain DEP1, hits give low values
# [2] = locus YBR229C, strain ROT2, hits give low values
# [3] = locus YCL061C, strain MRC1, hits give low values
# [4] = locus YDL101C, strain DUN1, hits give low values
# [5] = locus YDR150W, strain NUM1, hits give low values
# [6] = locus YEL061C, strain CIN8, hits give low values
# [7] = locus YGR078C, strain PAC10, hits give low values
# [8] = locus YHR030C, strain SLT2, hits give low values
# [9] = locus YHR087W, strain rtc3, hits give low values
# [10] = locus YJL187C, strain SWE1, hits give low values
# [11] = locus YJR043C, strain POL32, hits give low values
# [12] = locus YJR075W, strain HOC1, hits give low values
# [13] = locus YKL190W, strain CNB1, hits give low values
# [14] = locus YLR039C, strain RIC1, hits give low values
# [15] = locus YLR058C, strain SHM2 (second series), hits give low values
# [16] = locus YLR085C, strain ARP6, hits give low values
# [17] = locus YLR262C, strain YPT6, hits give low values
# [18] = locus YML094W, strain GIM5, hits give low values
# [19] = locus YMR219W, strain ESC1, hits give low values
# [20] = locus YMR263W, strain SAP30, hits give low values
# [21] = locus YMR307W, strain GAS1, hits give low values
# [22] = locus YNL153C, strain GIM3, hits give low values
# [23] = locus YNL298W, strain CLA4 (second series), hits give low values
# [24] = locus YNL322C, strain KRE1, hits give low values
# [25] = locus YNR030W, strain Alg12, hits give low values
# [26] = locus YOL006C, strain TOP1, hits give low values
# [27] = locus YPL055C, strain LGE1, hits give low values
# [28] = locus YPL241C, strain CIN2, hits give low values
# [29] = locus YPR135W, strain CTF4, hits give low values
# [30] = locus YGR229C, strain SMI1, hits give low values
compound,measurement,setting,value
Cc1c(S(=O)(=O)c2ccc(Cl)cc2)csc1C(=O)Nc1ccc(N2CCOCC2)c(Cl)c1,normalized growth,[1],0.992
same,normalized growth,[2],1.03
same,normalized growth,[3],1.05
same,normalized growth,[4],1.06
same,normalized growth,[5],1.05
same,normalized growth,[6],1.03
same,normalized growth,[7],1.07
same,normalized growth,[8],1.06
same,normalized growth,[9],0.999
same,normalized growth,[10],1.03
same,normalized growth,[11],1.03
same,normalized growth,[12],1.15 [resistant] (active)
same,normalized growth,[13],0.982
same,normalized growth,[14],0.992
same,normalized growth,[15],0.989
same,normalized growth,[16],0.947
same,normalized growth,[17],1.12
same,normalized growth,[18],0.988
same,normalized growth,[19],1
same,normalized growth,[20],1.03
same,normalized growth,[21],1.03
same,normalized growth,[22],1.06
same,normalized growth,[23],0.999
same,normalized growth,[24],0.991
same,normalized growth,[25],0.995
same,normalized growth,[26],1.03
same,normalized growth,[27],1.05
same,normalized growth,[28],0.984
same,normalized growth,[29],1.13
Cc1c(S(=O)(=O)c2ccc(Cl)cc2)csc1C(=O)NNc1cccc(Cl)c1,normalized growth,"locus YAR019C, strain CDC15, hits give low values",0.964
same,normalized growth,"locus YBL105C, strain PKC1, hits give low values",0.958
same,normalized growth,"locus YBR135W, strain CKS1, hits give low values",0.96
same,normalized growth,"locus YBR136W, strain MEC1, hits give low values",0.962
same,normalized growth,"locus YBR160W, strain CDC28, hits give low values",0.957
same,normalized growth,"locus YDL017W, strain CDC7, hits give low values",0.967
same,normalized growth,"locus YDL028C, strain MPS1, hits give low values",0.97
same,normalized growth,[4],0.978
same,normalized growth,"locus YDL108W, strain KIN28, hits give low values",0.973
same,normalized growth,"locus YDL132W, strain cdc53, hits give low values",0.954
same,normalized growth,"locus YDL214C, strain PRR2, hits give low values",0.826
same,normalized growth,"locus YDR052C, strain DBF4, hits give low values",0.953
same,normalized growth,"locus YDR054C, strain cdc34, hits give low values",0.947
same,normalized growth,"locus YDR226W, strain ADK1, hits give low values",0.959
same,normalized growth,"locus YDR477W, strain SNF1, hits give low values",0.769
same,normalized growth,"locus YER123W, strain YCK3, hits give low values",0.574 (active)
same,normalized growth,"locus YER133W, strain GLC7, hits give low values",0.864
same,normalized growth,"locus YFL009W, strain cdc4, hits give low values",0.962
same,normalized growth,"locus YFL029C, strain CAK1, hits give low values",0.959
same,normalized growth,"locus YFR003C, strain YPI1, hits give low values",0.967
same,normalized growth,"locus YFR019W, strain FAB1, hits give low values",0.653 (active)
same,normalized growth,"locus YFR028C, strain CDC14, hits give low values",0.948
same,normalized growth,"locus YGR040W, strain KSS1, hits give low values",0.811
same,normalized growth,"locus YGR052W, strain FMP48, hits give low values",0.71
same,normalized growth,"locus YGR092W, strain DBF2, hits give low values",0.783
same,normalized growth,[8],0.884
same,normalized growth,"locus YHR079C, strain IRE1, hits give low values",1.01
same,normalized growth,"locus YHR082C, strain KSP1, hits give low values",0.958
same,normalized growth,"locus YHR205W, strain SCH9, hits give low values",0.907
same,normalized growth,"locus YIL147C, strain SLN1, hits give low values",0.972
same,normalized growth,"locus YJL095W, strain BCK1, hits give low values",0.679
same,normalized growth,"locus YJL128C, strain PBS2, hits give low values",0.968
same,normalized growth,"locus YJL157C, strain FAR1, hits give low values",0.886
same,normalized growth,"locus YJR016C, strain ILV3, hits give low values",0.968
same,normalized growth,"locus YJR066W, strain TOR1 (second series), hits give low values",0.684
same,normalized growth,"locus YJR066W, strain TOR1, hits give low values",0.872
same,normalized growth,"locus YKL048C, strain ELM1, hits give low values",0.947
same,normalized growth,"locus YKL067W, strain YNK1, hits give low values",0.879
same,normalized growth,"locus YKL101W, strain HSL1, hits give low values",0.948
same,normalized growth,"locus YKL193C, strain SDS22, hits give low values",0.963
same,normalized growth,"locus YKL203C, strain TOR2, hits give low values",0.954
same,normalized growth,"locus YLR113W, strain HOG1, hits give low values",0.675 (active)
same,normalized growth,"locus YLR133W, strain CKI1, hits give low values",0.81
same,normalized growth,"locus YLR403W, strain SFP1, hits give low values",0.877
same,normalized growth,"locus YML070W, strain DAK1, hits give low values",0.823
same,normalized growth,"locus YMR001C, strain CDC5, hits give low values",0.961
same,normalized growth,"locus YMR205C, strain PFK2 (second series), hits give low values",0.91
same,normalized growth,"locus YMR277W, strain FCP1, hits give low values",0.96
same,normalized growth,"locus YNL006W, strain LST8, hits give low values",0.963
same,normalized growth,"locus YNL020C, strain ARK1, hits give low values",0.941
same,normalized growth,"locus YNL161W, strain CBK1, hits give low values",0.955
same,normalized growth,"locus YNL183C, strain NPR1, hits give low values",0.911
same,normalized growth,"locus YNL207W, strain RIO2, hits give low values",0.969
same,normalized growth,"locus YNL222W, strain SSU72, hits give low values",0.961
same,normalized growth,"locus YNL307C, strain MCK1 (second series), hits give low values",0.743
same,normalized growth,"locus YOL078W, strain AVO1, hits give low values",0.965
same,normalized growth,"locus YOL136C, strain PFK27, hits give low values",0.889
same,normalized growth,"locus YOR119C, strain RIO1, hits give low values",0.905
same,normalized growth,"locus YOR231W, strain MKK1, hits give low values",0.942
same,normalized growth,"locus YOR329C, strain SCD5, hits give low values",0.969
same,normalized growth,"locus YPL031C, strain PHO85, hits give low values",0.852
same,normalized growth,"locus YPL153C, strain RAD53, hits give low values",0.857
same,normalized growth,"locus YPL204W, strain HRR25, hits give low values",0.897
same,normalized growth,"locus YPL209C, strain IPL1, hits give low values",0.955
same,normalized growth,"locus YPL256C, strain CLN2, hits give low values",0.733 (active)
same,normalized growth,"locus YPR025C, strain CCL1, hits give low values",0.962
same,normalized growth,"locus YPR106W, strain ISR1, hits give low values",0.971
same,normalized growth,"locus YPR111W, strain DBF20, hits give low values",0.952
same,normalized growth,"strain NNK1, hits give low values",0.966
same,normalized growth,"strain TSCII, hits give low values",0.957
Cc1cscc1S(=O)(=O)c1ccc(Cl)cc1,normalized growth,[1],0.991
same,normalized growth,[2],0.969
same,normalized growth,[3],0.97
same,normalized growth,[4],0.966
same,normalized growth,[5],0.929
same,normalized growth,[6],0.98
same,normalized growth,[7],0.958
same,normalized growth,[30],0.981
same,normalized growth,[8],0.821
same,normalized growth,[9],0.974
same,normalized growth,[10],1
same,normalized growth,[11],0.958
same,normalized growth,[12],0.922
same,normalized growth,[13],0.991
same,normalized growth,[14],0.819
same,normalized growth,[15],0.975
same,normalized growth,[16],0.967
same,normalized growth,[17],0.833
same,normalized growth,[18],0.969
same,normalized growth,[19],0.978
same,normalized growth,[20],0.953
same,normalized growth,[21],0.855
same,normalized growth,"locus YNL128W, strain TEP1, hits give low values",0.994
same,normalized growth,[22],0.945
same,normalized growth,[23],0.961
same,normalized growth,[24],0.975
same,normalized growth,[25],0.95
same,normalized growth,[26],0.904
same,normalized growth,[27],0.898
same,normalized growth,[28],0.953
same,normalized growth,[29],0.765
Cc1c(S(=O)(=O)c2ccc(Cl)cc2)csc1S(=O)(=O)N/N=C\c1c(Cl)cccc1Cl,normalized growth,[1],1
same,normalized growth,[2],1.01
same,normalized growth,[4],1.02
same,normalized growth,"locus YDL134C, strain PPH21, hits give low values",0.996
same,normalized growth,[5],0.948
same,normalized growth,[6],0.991
same,normalized growth,[7],1.01
same,normalized growth,[30],1
same,normalized growth,[8],1.02
same,normalized growth,[9],0.998
same,normalized growth,[11],1.01
same,normalized growth,[12],1.03
same,normalized growth,[13],1
same,normalized growth,[14],1
same,normalized growth,[15],1.01
same,normalized growth,[16],1.04
same,normalized growth,[17],1
same,normalized growth,[18],0.988
same,normalized growth,[19],1.01
same,normalized growth,[20],0.984
same,normalized growth,[21],1.04
same,normalized growth,[22],1
same,normalized growth,[23],1.03
same,normalized growth,[24],1
same,normalized growth,[25],1.01
same,normalized growth,[26],1.03
same,normalized growth,[27],0.886
same,normalized growth,[28],0.993
same,normalized growth,[29],1
